Laboratory results from PubChem BioAssay (Tox21).
Several values for one entry are separate records, joined by “and”; a condition that tells them apart may be missing. Identical values can stand only once. Results filed as inconclusive are left out. Activity calls are given as the source filed them. Unless noted, calls follow the shape of the dose curve; as a rule, active = well fitted curve in the direction sought with a large enough effect in the repeat runs; inconclusive = weak or mixed curves; inactive = no such curve, though single readings can be large; an effect the other way counts as inactive or inconclusive.

Experiments:
[1] = qHTS assay for small molecule agonists of the p53 signaling pathway (AID 651631; calls by dose curve; also: nearly all actives have a fitted effect of over 15% in size)
Summary of the method: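 Quantitative high-throughput format: 4,000 p53RE-bla HCT-116 cells/well, 5 h pre-incubation, 16 h compound exposure at 37 °C, 2 h room-temperature substrate step, fluorescence intensity measured.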

[2] = qHTS assay for small molecules that induce genotoxicity in human embryonic kidney cells expressing luciferase-tagged ATAD5 - cell viability (AID 651634; calls by dose curve; also: nearly all actives have a fitted effect of over 25% in size; also: potency is read from the fitted curve at half-maximal effect)
Summary of the method: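 After 15.5 hr incubation with compound at 37C, 5% CO2, HEK293T ATAD5-luciferase cells received CellTiter-Fluor reagent; fluorescence intensity was quantified following 30 min at 37C.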

[3] = qHTS assay for small molecule disruptors of the mitochondrial membrane potential - cell viability (AID 720634; calls by dose curve; also: nearly all actives have a fitted effect of over 20% in size; also: potency is read from the fitted curve at half-maximal effect)
Summary of the method: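 ATP-based luminescent viability readout (CellTiter-Glo, 30 min, room temperature) in HepG2 cells multiplexed with the m-MPI membrane potential dye; compound exposure lasted 1 hr at 37 C.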

[4] = qHTS assay for small molecule disruptors of the mitochondrial membrane potential (AID 720635); also: potency is read from the fitted curve at half-maximal effect
Summary of the method: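 Mitochondrial membrane potential tracked with Mito-MPS dye, red aggregates (ex 540/em 590 nm) against green monomers (ex 490/em 535 nm). Compound treatment 1 hr at 37C, dye 30 min in HepG2.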

[5] = qHTS assay to test for compound auto fluorescence at 590 nm (red) in HepG2 cells (AID 720674)
Summary of the method: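 1 hr compound incubation on HepG2 cells, 37 C, 5% CO2; plate read ex 540 nm / em 590 nm; intensities reported as Rose Bengal sodium equivalents.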

[6] = qHTS assay to test for compound auto fluorescence at 535 nm (green) in HepG2 cells (AID 720675)
[7] = qHTS assay to test for compound auto fluorescence at 590 nm (red) in HEK293 cells (AID 720679)
Summary of the method: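 Red channel, Ex/Em 540/590nm; signal expressed as equivalency to Rose Bengal sodium. HEK293, 2,000 cells/well, 10% dialyzed FBS; 23 nL compound pinned after 4-5 hr attachment; overnight 37C/5% CO2 before reading.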

[8] = qHTS assay to test for compound auto fluorescence at 535 nm (green) in HEK293 cells (AID 720680)
[9] = qHTS assay to test for compound auto fluorescence at 460 nm (blue) in HEK293 cell free culture (AID 720681)
Summary of the method: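 Blue fluorescence (Ex 405/Em 460 nm, triamterene-equivalent) was read immediately after pin transfer of compound or DMSO into medium (DMEM, 10% FBS) without cells.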

[10] = qHTS assay to test for compound auto fluorescence at 535 nm (green) in HEK293 cell free culture (AID 720682)
Summary of the method: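 Measurement is a direct plate read of green fluorescence (485 nm in, 535 nm out) after compound addition to serum-supplemented DMEM lacking cells, with fluorescein used to express intensities.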

[11] = qHTS assay to test for compound auto fluorescence at 590 nm (red) in HEK293 cell free culture (AID 720683)
Summary of the method: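 Red-channel autofluorescence of compounds in culture medium (DMEM, 10% FBS), no cells, measured at 540/590 nm. Rose Bengal sodium is the reference fluorophore for equivalence.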

[12] = qHTS assay to test for compound auto fluorescence at 590 nm (red) in HepG2 cell free culture (AID 720684)
Summary of the method: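 No cells present: MEM + 10% FBS only. Compound pinned in, red label read (540/590 nm). Activity = fluorescence equivalent to Rose Bengal sodium.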

[13] = qHTS assay to test for compound auto fluorescence at 460 nm (blue) in HepG2 cell free culture (AID 720685)
Summary of the method: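 Cell-free plates of MEM plus 10% FBS received 23 nL compound or DMSO vehicle; blue-channel (405/460 nm) intensity scored against triamterene as reference fluorophore.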

[14] = qHTS assay to test for compound auto fluorescence at 535 nm (green) in HepG2 cell free culture (AID 720686)
[15] = qHTS assay to test for compound auto fluorescence at 460 nm (blue) in HepG2 cells (AID 720687)
Summary of the method: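 Blue-channel autofluorescence (Ex/Em 405/460 nm, triamterene-equivalent) was measured after 1 hr compound exposure at 37 C, 5% CO2. Cells were HepG2, plated overnight at 37 C in MEM plus 10% FBS.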

[16] = molecular target: Glucocorticoid receptor (Homo sapiens) (UniProt P04150); assay: qHTS assay to identify small molecule agonists of the glucocorticoid receptor (GR) signaling pathway (AID 720691; active = well fitted activation curve with a large enough effect in the signal ratio in the repeat runs, not every such curve was filed as active; the % refers to the signal ratio)
Summary of the method: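 Cells: GR-bla HeLa, endogenous GR with stably integrated GRE-beta-lactamase reporter. Treatment 18 h, 37 C, compounds delivered in DMSO. Detection via LiveBLAzer B/G FRET substrate, 2 h RT, fluorescence intensity.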

[17] = molecular target: Glucocorticoid receptor (Homo sapiens) (UniProt P04150); assay: qHTS assay to identify small molecule antagonists of the glucocorticoid receptor (GR) signaling pathway (AID 720692; active = well fitted inhibition curve with a large enough effect in the signal ratio in the repeat runs, not every such curve was filed as active; the % refers to the signal ratio)
Summary of the method: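 Quantitative HTS in antagonist format: HeLa cells expressing endogenous GR and a stably integrated GRE-bla reporter, stimulated with 5 nM dexamethasone (final) alongside test compounds for 18 h.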

[18] = qHTS assay for small molecule agonists of the p53 signaling pathway - cell viability (AID 651633; calls by dose curve; also: nearly all actives have a fitted effect of over 30% in size; also: potency is read from the fitted curve at half-maximal effect)
Summary of the method: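 Viability counter-read: CellTiter-Glo luminescence (30 min, room temperature) in the same p53RE-bla plates. These plates had been exposed to compounds for 16 h at 37 C.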

[19] = qHTS assay to test for compound auto fluorescence at 460 nm (blue) in HEK293 cells (AID 720678)
Summary of the method: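 Blue read-out at excitation 405 nm and emission 460 nm follows overnight compound exposure of HEK293 cells at 37C in 5% CO2. Activity is given as auto fluorescence equivalency to triamterene.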

[20] = qHTS assay for small molecules that induce genotoxicity in human embryonic kidney cells expressing luciferase-tagged ATAD5 (AID 651632); also: nearly all actives have a fitted effect of over 15% in size
Summary of the method: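 Quantitative HTS in HEK293T expressing luciferase-tagged ATAD5, whose levels rise upon DNA damage. Exposure ran 16 hr at 37C and 5% CO2, with luminescence read 30 min after Amplite addition at room temperature.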

Measured: Potency

Glucocorticoid receptor (Homo sapiens), sequence (P04150 whole entry, looked up): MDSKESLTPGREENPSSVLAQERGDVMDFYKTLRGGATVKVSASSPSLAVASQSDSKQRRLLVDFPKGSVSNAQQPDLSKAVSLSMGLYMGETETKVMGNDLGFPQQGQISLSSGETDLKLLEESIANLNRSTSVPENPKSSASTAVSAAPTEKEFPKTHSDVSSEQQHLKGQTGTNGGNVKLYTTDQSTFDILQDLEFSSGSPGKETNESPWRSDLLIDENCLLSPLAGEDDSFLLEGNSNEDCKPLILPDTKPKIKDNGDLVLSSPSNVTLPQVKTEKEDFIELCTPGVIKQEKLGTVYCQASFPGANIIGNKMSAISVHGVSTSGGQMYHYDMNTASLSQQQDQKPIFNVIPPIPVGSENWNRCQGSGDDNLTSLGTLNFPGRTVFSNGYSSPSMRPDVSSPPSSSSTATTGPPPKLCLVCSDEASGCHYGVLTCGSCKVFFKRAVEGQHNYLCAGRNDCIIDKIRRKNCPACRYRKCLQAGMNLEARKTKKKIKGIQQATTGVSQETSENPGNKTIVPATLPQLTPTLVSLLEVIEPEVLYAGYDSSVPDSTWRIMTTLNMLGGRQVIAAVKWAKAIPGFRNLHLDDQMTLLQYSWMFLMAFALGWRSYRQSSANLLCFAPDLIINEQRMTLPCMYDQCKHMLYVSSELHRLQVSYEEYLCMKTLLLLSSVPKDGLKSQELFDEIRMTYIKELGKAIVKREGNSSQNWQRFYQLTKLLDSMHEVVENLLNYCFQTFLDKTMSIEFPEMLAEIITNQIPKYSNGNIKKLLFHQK

O=C1O[C@H]([C@@H](O)CO)C(O)=C1O
not listed: [18] | [19] | [20]
inactive: all other assays above

OC[C@H]1O[C@H](O[C@]2(CCl)O[C@H](CCl)[C@@H](O)[C@@H]2O)[C@H](O)[C@@H](O)[C@H]1Cl
not listed: [7] | [19] | [20]
inactive: all other assays above

COc1cccc(O)c1O
active: [2] 17.9 µM
not listed: [4] | [20]
inactive: all other assays above

COc1ccc2cc(S(=O)(=O)N[C@H](CC(=O)N[C@H](Cc3ccc(CN4[C@H](C)CCC[C@@H]4C)cc3)C(=O)N(C)C(C)C)c3ccc4c(c3)OCO4)ccc2c1
active: [2] 57.9 µM | [4] 10.3 µM
not listed: [1] | [16] | [17] | [18] | [19]
inactive: all other assays above

CN(C)CCOC(c1ccccc1)c1ccccc1
not listed: [1] | [7] | [19]
inactive: all other assays above

Cc1cc(C)nc(NS(=O)(=O)c2ccc(N)cc2)n1
not listed: [7] | [19] | [20]
inactive: all other assays above

C1CCC(C(CC2CCCCN2)C2CCCCC2)CC1 (stereo unspecified)
active: [18] 23.7 µM | [2] 26.6 µM | [4] 5.96 µM
not listed: [1] | [3] | [16] | [17]
inactive: all other assays above

CC(C)C(=O)Nc1ccc([N+](=O)[O-])c(C(F)(F)F)c1
active: [3] 12.5 µM and 27.3 µM | [4] 13.3 µM and 6.29 µM and 9.69 µM
not listed: [1] | [16] | [17]
inactive: all other assays above

CCCCCCCCCCCCCCCC[N+](C)(C)Cc1ccccc1
active: [18] 11.9 µM and 35.5 µM and 39.3 µM | [2] 29.8 µM and 79.4 µM | [3] 26.6 µM | [4] 4.22 µM and 10 µM and 13.9 µM
not listed: [1] | [16] | [17] | [20]
inactive: all other assays above

F[B-](F)(F)F
not listed: [1] | [7] | [16] | [17] | [18]
inactive: all other assays above

C[C@](N)(Cc1ccc(O)c(O)c1)C(=O)O
not listed: [4] | [7] | [16] | [17] | [20]
inactive: all other assays above

CN(N=O)C(=O)N[C@@H]1[C@@H](O)[C@H](O)[C@@H](CO)O[C@@H]1O
not listed: [19] | [20]
inactive: all other assays above

Nc1ccc([N+](=O)[O-])cc1O
active: [2] 54.5 µM | [4] 17.2 µM
not listed: [1] | [7] | [17] | [19]
inactive: all other assays above

Cc1ncc([N+](=O)[O-])n1CCO
not listed: [16] | [17] | [19] | [20]
inactive: all other assays above

Cc1cn([C@H]2C=C[C@@H](CO)O2)c(=O)[nH]c1=O
not listed: [1] | [16] | [17] | [20]
inactive: all other assays above
